Results on 11 compounds are retold here after PubChem BioAssay (Tox21).

“And” between values parts separate entries of the source, which are not always exact repeats. Equal entries are not always repeated. Results filed as inconclusive are left out. The source made the active and inactive calls. Unless noted, the call rests on the fitted dose curve; in most records, active means well fitted curve in the direction sought with a large enough effect in the repeat runs; inconclusive means weak or mixed curves; inactive means no such curve, though single readings can be large; an effect the other way counts as inactive or inconclusive.

Assay [1] in a line: A CellTox Green Cytotoxicity Assay to monitor cytotoxicity in HepG2 cells - 0 hour (AID 1224882). Further: nearly all actives have a fitted effect of over 35% in size. The method, boiled down:
(§1)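 First, HepG2 cells (600/well) mixed with reagent were plated; second, after 5 h at 37 C they received compounds via pintool; third, fluorescence was measured at 0 h through 40 h at 8 h intervals.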

Assay [2] in a line: A CellTox Green Cytotoxicity Assay to monitor cytotoxicity in HepG2 cells - 32 hour (AID 1224883). Further: nearly all actives have a fitted effect of over 50% in size. Further: potency means the concentration at half of the fitted maximal effect. The procedure, abridged:
as §1

Assay [3] is described as follows: A CellTox Green Cytotoxicity Assay to monitor cytotoxicity in HEK293 cells - 8 hour (AID 1224884). Further: nearly all actives have a fitted effect of over 35% in size. The procedure, abridged:
(§2)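 Dead-cell fluorescence measured kinetically: asymmetric cyanine dye, HEK293, 600 cells/well, 5 h settle, 23 nL cpd/DMSO, 37 C, reads 0–40 h every 8 h.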

Assay [4] is described as follows: qHTS RealTime-Glo MT Cell Viability Assay in HEK293 cells - 24 hour (AID 1224886). Further: nearly all actives have a fitted effect of over 50% in size. Further: potency means the concentration at half of the fitted maximal effect. The procedure, abridged: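 Assay medium contained NanoLuc luciferase plus cell-permeant prosubstrate, added with HEK293 cells at 600 cells/well. After 5 h at 37 C/5% CO2 compounds were added; plates stayed at 37 C for 40 h with serial luminescence reads.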
Background: qHTS replaces the single test concentration by a dilution series.

Assay [5] is described as follows: qHTS RealTime-Glo MT Cell Viability Assay in HEK293 cells - 8 hour (AID 1224887). Further: nearly all actives have a fitted effect of over 50% in size. Further: potency means the concentration at half of the fitted maximal effect. The method, boiled down:
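600 HEK293 cells per well, dispensed already mixed with RealTime-Glo MT reagents. Compound dosing came 5 h later. The same wells were read for luminescence at 0, 8, 16, 24, 32 and 40 h of exposure at 37 C.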

Assay [6] in a line: A CellTox Green Cytotoxicity Assay to monitor cytotoxicity in HEK293 cells - 16 hour (AID 1224888). Further: nearly all actives have a fitted effect of over 35% in size. The procedure, abridged: as §2
Assay [7] in a line: A CellTox Green Cytotoxicity Assay to monitor cytotoxicity in HepG2 cells - 8 hour (AID 1224890). Further: nearly all actives have a fitted effect of over 45% in size. The method, boiled down: as §1
Assay [8] in a line: qHTS assay to identify small molecule antagonists of the estrogen receptor alpha (ER-alpha) signaling pathway using the BG1 cell line in the presence of 0.1 nM 17-beta-estradiol - cell viability counter screen (AID 1259241). Further: nearly all actives have a fitted effect of over 40% in size. Further: potency means the concentration at half of the fitted maximal effect. The method, boiled down:
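Viability in VM7Luc4E2 cells after 22 hr compound exposure under 0.1 nM 17beta-estradiol stimulation, by CellTiter-Fluor.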

A short description of assay [9]: qHTS assay to identify small molecule antagonists of the androgen receptor (AR) signaling pathway using the MDA cell line in the presence of 0.5 nM R1881 - cell viability counter screen (AID 1259242). Further: nearly all actives have a fitted effect of over 45% in size. Further: potency means the concentration at half of the fitted maximal effect. The procedure, abridged:
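qHTS format. MDA-kb2 (MMTV-luc, AR/GR responsive) + cpd + 0.5 nM R1881 final, 16 hr 37C/0% CO2 → CellTiter-Fluor 30 min → fluorescence intensity.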

Assay [10] is described as follows: qHTS assay to identify small molecule HDAC inhibitors (AID 1259364).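 Further: wild-type HCT-116 cells with endogenous class I/II HDAC activity; top concentration of the series differs between compounds; nearly all actives have a fitted effect of over 45% in size.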 The method, boiled down:
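Quantitative high-throughput format: overnight-seeded HCT-116 cells got compounds for 2 hr at 37C; HDAC-Glo I/II reagent added, 30 min RT, luminescence measured.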

Assay [11] in a line: qHTS assay to identify small molecule agonists of the sonic hedgehog signaling (Shh) pathway - cell viability counter screen (AID 1259366). Further: nearly all actives have a fitted effect of over 50% in size. Further: potency means the concentration at half of the fitted maximal effect. The method, boiled down:
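Stable Gli1-Luc NIH/3T3 clone, 2,000 cells/well. Compound exposure 24hr at 37C. Read-out: CellTiter-Fluor fluorescence.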

Assay [12] can be described thus: qHTS assay to identify small molecule antagonists of the sonic hedgehog signaling (Shh) pathway - cell viability counter screen (AID 1259367). Further: nearly all actives have a fitted effect of over 55% in size. Further: potency means the concentration at half of the fitted maximal effect. The method, boiled down: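 Fluorescence read-out (CellTiter-Fluor, 1 hr at 37C) taken after 23 hr compound treatment of 3T3 Gli1-Luc cells stimulated with conditioned medium. Cells were seeded at 2,000 per well and pre-incubated 4 hr.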

Assay [13] in a line: qHTS assay to identify small molecule agonists of the sonic hedgehog signaling (Shh) pathway (AID 1259368; calls by dose curve;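 further: NIH/3T3-derived 3T3Gli1-Luc cells carrying a stable Gli1-driven firefly luciferase reporter; series mostly up to about 92 µM; nearly all actives have a fitted effect of over 15% in size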). The procedure, abridged:
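Quantitative high-throughput format using a Gli1-driven firefly luciferase reporter line derived from NIH/3T3 cells. After a 24 hr compound treatment at 37 C and 5% CO2, luminescence reported Gli1 response element activity.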

Assay [14] can be described thus: qHTS assay to identify small molecule antagonists of the sonic hedgehog signaling (Shh) pathway (AID 1259369; calls by dose curve; further: nearly all actives have a fitted effect of over 45% in size; further: potency means the concentration at half of the fitted maximal effect). The method, boiled down:
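Stable Gli1-Luc reporter NIH/3T3 clone; quantitative HTS in stimulated mode with conditioned medium. Luminescence measured after 24hr compound treatment at 37 C.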

The nature of assay [15]: qHTS RealTime-Glo MT Cell Viability Assay in HepG2 cells - 0 hour (AID 1224889). Further: nearly all actives have a fitted effect of over 50% in size. Further: potency means the concentration at half of the fitted maximal effect. The method, boiled down: (§3)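 qHTS, HepG2, 600 cells/well, RealTime-Glo (NanoLuc + prosubstrate) added with cells; 5 h preincubation; DMSO compound addition; 37 C; luminescence at 0/8/16/24/32/40 h.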
The target in assay [16] is Estrogen receptor (Homo sapiens) (UniProt P03372). Briefly: qHTS assay to identify small molecule antagonists of the estrogen receptor alpha (ER-alpha) signaling pathway using the BG1 cell line in the presence of 0.1 nM 17-beta-estradiol (AID 1259244). Further: nearly all actives have a fitted effect of over 50% in size. The procedure, abridged:
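Reporter is a stably transfected luciferase under four estrogen responsive elements in VM7Luc4E2 cells expressing native full-length ER-alpha; inhibition of 0.1 nM (final) 17beta-estradiol-driven signal over 22 h is read by luminescence.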

Assay [17] can be described thus: qHTS assay to identify small molecule HDAC inhibitors - cell viability counter screen (AID 1259365). The procedure, abridged:
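Cytotoxicity was gauged in wild-type HCT-116 cells after a brief 2hr treatment with DMSO-dissolved compounds at 37C and 5% CO2, using CellTiter-Glo luminescence developed for 30min at room temperature.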

Assay [18] is described as follows: qHTS RealTime-Glo MT Cell Viability Assay in HepG2 cells - 16 hour (AID 1224885). Further: nearly all actives have a fitted effect of over 50% in size. The procedure, abridged: as §3
A short description of assay [19]: qHTS assay to identify small molecule phospholipidosis (PLD) inducers (AID 1259344; active means well fitted curve in the direction sought with a large enough effect; an effect the other way counts as inactive or inconclusive). The procedure, abridged:
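Read-out is LipidTOX Red fluorescence (ex 595/em 615) imaged in HepG2 cells after 24 h compound exposure at 37 C, with Hoechst nuclear counterstain (ex 352/em 461) allowing per-cell normalisation.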

Assay [20] deals with Androgen receptor (Homo sapiens) (UniProt P10275). Briefly: qHTS assay to identify small molecule antagonists of the androgen receptor (AR) signaling pathway using the MDA cell line in the presence of 0.5 nM R1881 (AID 1259243). Further: nearly all actives have a fitted effect of over 50% in size. The procedure, abridged: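 Antagonist mode quantitative HTS in MDA-kb2 MMTV-luciferase cells, agonist R1881 at 0.5 nM final, 16 hr exposure at 37C and 0% CO2, luminescent detection.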
Sequence of Androgen receptor (Homo sapiens) (P10275 whole entry, looked up): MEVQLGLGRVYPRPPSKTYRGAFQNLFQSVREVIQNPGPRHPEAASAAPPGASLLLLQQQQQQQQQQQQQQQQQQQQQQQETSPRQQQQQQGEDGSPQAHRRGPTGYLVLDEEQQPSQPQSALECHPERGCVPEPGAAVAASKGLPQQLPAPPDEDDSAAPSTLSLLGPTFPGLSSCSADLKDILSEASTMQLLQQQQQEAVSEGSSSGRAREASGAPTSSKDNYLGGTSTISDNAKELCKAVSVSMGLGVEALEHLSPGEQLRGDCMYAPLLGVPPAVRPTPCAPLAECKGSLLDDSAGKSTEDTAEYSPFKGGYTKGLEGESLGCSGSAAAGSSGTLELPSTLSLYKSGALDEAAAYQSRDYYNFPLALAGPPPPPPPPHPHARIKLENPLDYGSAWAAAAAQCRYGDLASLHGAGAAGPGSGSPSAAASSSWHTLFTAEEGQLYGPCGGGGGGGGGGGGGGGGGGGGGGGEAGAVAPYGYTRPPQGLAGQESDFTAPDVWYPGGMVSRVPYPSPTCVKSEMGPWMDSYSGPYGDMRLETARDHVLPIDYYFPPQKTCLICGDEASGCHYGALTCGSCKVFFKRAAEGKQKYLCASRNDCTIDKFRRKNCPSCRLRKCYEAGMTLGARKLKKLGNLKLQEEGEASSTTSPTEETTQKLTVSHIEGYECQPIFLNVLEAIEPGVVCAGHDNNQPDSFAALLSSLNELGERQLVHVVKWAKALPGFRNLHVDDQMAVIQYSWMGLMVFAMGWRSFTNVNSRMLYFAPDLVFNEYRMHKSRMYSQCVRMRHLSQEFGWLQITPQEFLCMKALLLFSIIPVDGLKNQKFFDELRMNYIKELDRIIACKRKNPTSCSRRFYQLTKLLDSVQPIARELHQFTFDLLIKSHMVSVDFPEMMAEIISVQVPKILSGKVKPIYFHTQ

Sequence of Estrogen receptor (Homo sapiens) (P03372 whole entry, looked up): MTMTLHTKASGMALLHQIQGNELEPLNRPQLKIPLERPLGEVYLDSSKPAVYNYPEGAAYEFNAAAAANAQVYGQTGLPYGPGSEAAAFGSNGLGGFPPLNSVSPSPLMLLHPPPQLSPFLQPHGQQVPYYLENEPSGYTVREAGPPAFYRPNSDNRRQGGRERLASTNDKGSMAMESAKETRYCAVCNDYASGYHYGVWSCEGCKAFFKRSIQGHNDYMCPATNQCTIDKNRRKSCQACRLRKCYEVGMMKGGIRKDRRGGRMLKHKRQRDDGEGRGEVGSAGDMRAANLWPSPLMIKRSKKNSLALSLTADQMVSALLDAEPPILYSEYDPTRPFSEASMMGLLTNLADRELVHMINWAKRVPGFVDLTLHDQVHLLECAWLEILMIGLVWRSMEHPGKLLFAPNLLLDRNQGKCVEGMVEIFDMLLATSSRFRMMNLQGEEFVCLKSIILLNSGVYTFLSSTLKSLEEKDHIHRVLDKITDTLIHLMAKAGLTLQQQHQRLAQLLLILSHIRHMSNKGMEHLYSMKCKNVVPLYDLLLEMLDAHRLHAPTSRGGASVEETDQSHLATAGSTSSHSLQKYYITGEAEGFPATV

In the case of `COc1cc(S(=O)(=O)O)c(C)cc1N=Nc1c(O)ccc2cc(S(=O)(=O)O)ccc12`, the Potency entry in [1], in assay [2], in assay [3], in [4], in assay [5] and in assay [6] was “inactive” in each case. Also, the Potency entry in assay [7], in assay [10], in assay [13] and in assay [14] was “inactive” throughout. Also, the Potency was 21.7 µM (active) in assay [8], 24.3 µM (active) in [9], 27.3 µM (active) in assay [11] and 24.3 µM (active) in assay [12].
Turning to `CCO[Si](OCC)(OCC)OCC`, the Potency result in [1], in assay [2], in assay [3], in [4], in assay [5] and in [6] was “inactive” in each case. The Potency entry in assay [15], in assay [7], in [8], in assay [9], in assay [16] and in assay [10] was “inactive” in each case. Besides, the Potency result in assay [17], in assay [12], in assay [13] and in assay [14] was “inactive” throughout.
On to `O=C(Oc1ccccc1)Oc1ccccc1`, for which the Potency result in [1], in assay [2], in assay [3], in [4], in assay [5] and in assay [6] was “inactive” throughout. Further, the Potency result in [15], in assay [7], in assay [8], in assay [9], in [16] and in assay [10] was “inactive” in each case. Besides, the Potency entry in [17], in [11], in assay [13] and in [14] was “inactive” each time.
Take `O=C(O)CCN(C1(C(=O)NO)CCCC1)S(=O)(=O)c1ccc(Oc2ccc(F)cc2)cc1`: the Potency entry in assay [1], in assay [2], in [3], in [18], in assay [4] and in assay [5] was “inactive” throughout. For the same compound, the Potency entry in assay [6], in assay [7], in [8], in assay [9], in [10] and in assay [17] was “inactive” in each case. Also, the Potency result in assay [12], in assay [13] and in assay [14] was “inactive” each time.
Turning to `CCCCC(CC)COC(=O)CCCCC(=O)OCc1ccccc1` (stereo not given), the Potency entry in assay [1], in assay [2], in assay [3], in [4], in [5] and in assay [6] was “inactive” in each case. In addition, the Potency result in assay [15], in assay [7], in assay [8], in assay [9], in [16] and in assay [17] was “inactive” each time. Also, the Potency entry in assay [11], in assay [12], in assay [13] and in assay [14] was “inactive” each time.
`O=[N+]([O-])c1ccc(O)cc1C(F)(F)F`: the Potency result in assay [1], in assay [2], in assay [3], in assay [18], in assay [5] and in assay [6] was “inactive” in each case. Also, the Potency entry in assay [15], in assay [7], in assay [17], in assay [11], in [12] and in assay [13] was “inactive” in each case. In addition, in assay [14], the Potency result was “inactive”. The Potency in assay [8] is 48.6 µM (active); in [9], 27.3 µM (active).
For the compound `CCc1cccc(CC)c1NC(=O)CN(CC(=O)O)CC(=O)O`, the Potency entry in [1], in assay [2], in assay [3], in assay [4], in assay [5] and in assay [6] was “inactive” each time. Besides, the Potency result in [15], in assay [7], in [8], in assay [9], in assay [16] and in assay [19] was “inactive” each time. For the same compound, the Potency result in assay [10], in assay [17], in assay [11], in assay [12], in assay [13] and in [14] was “inactive” in each case.
Regarding `OC[C@H]1O[C@H](O[C@H]2O[C@H](CO)[C@@H](O)[C@H](O)[C@H]2O)[C@H](O)[C@@H](O)[C@@H]1O`, the Potency result in [1], in assay [2], in assay [3], in assay [4], in assay [5] and in assay [6] was “inactive” each time. Moreover, the Potency entry in [15], in assay [7], in assay [8], in assay [9], in assay [20] and in [10] was “inactive” throughout. Moreover, the Potency entry in [17], in [12], in [13] and in [14] was “inactive” throughout.
Turning to `CC(=O)[C@H]1CC[C@H]2[C@@H]3CCC4=CC(=O)CC[C@]4(C)[C@H]3CC[C@]12C`, the Potency result in [1], in assay [3], in assay [6], in assay [7], in [8] and in [9] was “inactive” throughout. Moreover, the Potency entry in assay [17], in [11] and in assay [13] was “inactive” in each case. The Potency was 49 µM (active) in [2]; 15.4 µM (active) and 17.4 µM (active) in assay [4]; 13.7 µM (active) in assay [5]; 6.88 µM (active) and 5.49 µM (active) in [15]; 9.63 µM (active) and 6.11 µM (active) in assay [14].
Consider `O=C(/C=C/c1ccc(O)c(O)c1)O[C@@H](C(=O)O)[C@@H](OC(=O)/C=C/c1ccc(O)c(O)c1)C(=O)O`, for which the Potency entry in assay [1], in assay [2], in assay [3], in [4], in [5] and in assay [6] was “inactive” throughout. The Potency entry in assay [15], in assay [7], in assay [8], in [9], in assay [10] and in assay [17] was “inactive” in each case. Also, in assay [13], the Potency entry was “inactive”.
As for `CN(C)CCN1CCN(c2cccc(Cl)c2)C1=O`, the Potency entry in assay [1], in assay [2], in [3], in [18], in assay [6] and in [15] was “inactive” each time. The Potency result in assay [7], in [8], in assay [9], in assay [20], in [16] and in assay [10] was “inactive” throughout. Further, the Potency entry in assay [17], in assay [11], in assay [12], in assay [13] and in assay [14] was “inactive” each time.
